TGFb inhibitor – inhibitors of TGF-b signaling. HepG2 CAGA-GFP TGF-b/SMAD3 reporter, GFP fluorescence, 18 h; TGF-beta stimulated, 500 pg/mL final. Potency, µM (series often up to 46.1 µM), hits mostly inhibitors. 1.2% of 410,000 active; further: nearly all actives have a fitted effect of over 65% in size
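Smad-responsive CAGA-GFP expression was quantified in HEPG2 cells exposed to compounds and 500 pg/mL final TGF-beta for 18 h at 37 degrees C; unstimulated wells defined full inhibition.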
DT40 TDP1 CPT – DT40-hTDP1 cell growth loss with CPT; AID 686979; chicken DT40 Tdp1-/-;hTDP1 cells + 20 nM CPT, ATP luminescence, 48 h; Potency, µM (highest dose often 46.2 µM), hits mostly inhibitors; 12% of 420,000 active; further: nearly all actives have a fitted effect of over 55% in size
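Cell growth measured by CellTiter-Glo luminescence after a minimum 48 h, 37 C compound exposure with 20 nM CPT in Tdp1-knockout DT40 cells stably expressing hTDP1, seeded 400/well; qHTS titration format.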
DT40 TDP1 no CPT – qHTS for Inhibitors of human tyrosyl-DNA phosphodiesterase 1 (TDP1): qHTS in cells in absence of CPT; DT40 Tdp1-/- hTDP1 cells, no CPT, ATP luminescence, 48 h; Potency, µM (top dose mostly 46.2 µM), usual class: inhibitors; 15% of 420,000 active; AID 686978, 2013; further: nearly all actives have a fitted effect of over 55% in size
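Cells were dispensed at 400 per well, compounds added by pin tool, plates incubated ≥48 hr at 37 °C, then CellTiter-Glo added for 30 min at room temperature before luminescence reading. Line: DT40 Tdp1-/- complemented with hTDP1; camptothecin omitted.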
ATXN viability – cell viability loss in ATXN counter-screen. S2 cells (HEK-293 line with an ATXN2-luciferase reporter) viability, CellTiter-Fluor protease fluorescence, 24 h. Potency, µM (top dose mostly 56.7 µM), actives largely listed as cytotoxic. 0.49% of 400,000 active; further: nearly all actives have a fitted effect of over 40% in size
HepG2 viability – counter-screen for TGF-b inhibitors: cytotoxicity in HepG2 cells; AID 588856; Potency, µM (doses to about 46.1 µM), most hits filed as cytotoxic; 0.76% of 410,000 active; HepG2 CAGA-GFP viability, ATP luminescence, 18 h
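CellTiter-Glo luminescence gave cytotoxicity after 18 hours at 37 degrees C. The cells were HepG2 CAGA-GFP in 1% FBS DMEM, stimulated with 500 pg/mL TGF-beta after compound addition. %Activity was normalised to no-cell wells (complete cell-killing) and DMSO (no toxicity), and curves were fitted and classified.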
ATXN2 expr inh – inhibitors of ATXN2 expression. HEK-293 ATXN2-luciferase reporter, luminescence, 24 h. Potency, µM (series often up to 57 µM), actives largely listed as inhibitors. 0.72% of 360,000 active; further: nearly all actives have a fitted effect of over 55% in size
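qHTS (up to 57 uM final) was run with 24 h compound exposure of reporter cells at 37 °C. Each well was multiplexed: SteadyGlo luminescence measured ATXN2-luciferase expression after a fluorogenic Gly-Phe-AFC viability readout (25 uM final).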
Each line names hits and unclear results; the compound was inactive in the other large screens. Shown are actives, neighbours in structure and some others; about 17% of the full set was active somewhere. The call rests on the fitted dose curve; in most records, active means well fitted curve in the direction sought with a large enough effect; inconclusive means small, poorly fitted or top-dose-only effect, or another doubt; inactive means no such curve, though single readings can be large; an effect the other way counts as inactive or inconclusive.

CCC(=O)N1CCN(c2ccnc3cc(Cl)ccc23)CC1	DT40 TDP1 CPT inconclusive, DT40 TDP1 no CPT inconclusive, ATXN viability inconclusive, ATXN2 expr inh inconclusive
CCN(CC(=O)NC1CCS(=O)(=O)C1)Cc1nc2c(Br)cc(Br)cc2c(=O)[nH]1 (stereo not given)	none
COc1ccc(C2CC(C(F)(F)F)n3nc(C(=O)NCc4c(C)nn(C)c4C)c(Cl)c3N2)cc1 (stereo not given)	TGFb inhibitor inconclusive, DT40 TDP1 CPT 1.3µM, DT40 TDP1 no CPT 5.2µM, ATXN2 expr inh inconclusive
C/C=C(/C)C(=O)OC(C)(C)[C@@H]1Cc2c(ccc3ccc(=O)oc23)O1	TGFb inhibitor inconclusive, DT40 TDP1 CPT 18µM, DT40 TDP1 no CPT inconclusive
Cc1cc(=O)[nH]c(-c2cccnc2)n1	none
CC1C=CC(C)C(C(=O)c2ccccc2)C1C(=O)c1ccccc1 (stereo not given)	DT40 TDP1 CPT 13µM, DT40 TDP1 no CPT 23.1µM (no result: ATXN2 expr inh)
COc1cccc(-c2ccc(NC(=O)C3=C(C(=O)O)CCC3)c(F)c2)c1	none (no result: TGFb inhibitor, DT40 TDP1 CPT, DT40 TDP1 no CPT, ATXN viability, HepG2 viability)
CCSc1nc(=S)cc(C)[nH]1	DT40 TDP1 CPT inconclusive, DT40 TDP1 no CPT 21µM (no result: ATXN2 expr inh)
CC(=O)Nc1cc(-c2cccc(CO)c2)cn2c(-c3ccc(F)cc3)cnc12	DT40 TDP1 CPT 23.1µM, DT40 TDP1 no CPT inconclusive
Cc1cc(C)cc(NC(=O)N2CCN3CCCCC3C2)c1 (stereo not given)	none
CCc1ccc(C(=O)c2cn(CC(=O)Nc3ccc4c(c3)OCCO4)c3ccc(C)cc3c2=O)cc1	none
CCCNC(=O)C1(C)CCN(C(=O)c2c(Cl)cccc2Cl)C1 (stereo not given)	none
CC(C)(S)C(=O)N[C@@H](CS)C(=O)O	none (no result: TGFb inhibitor, HepG2 viability, ATXN2 expr inh)
CC(C)c1ccc(NC(=O)CN2C(=O)NC(Cc3c[nH]c4ccccc34)C2=O)cc1 (stereo not given)	TGFb inhibitor inconclusive, DT40 TDP1 CPT inconclusive, DT40 TDP1 no CPT 16µM, ATXN viability inconclusive
Cc1ccc(C)c(C(=O)Nc2cc(C)nn2-c2nc(C)cc(C)n2)c1	DT40 TDP1 CPT 3.26µM, DT40 TDP1 no CPT 5.17µM
O=C(Cn1ccc2ccccc2c1=O)NCC(=O)N1CCCCC1	none
COc1cccc(N2CCN(C(=O)C3CCN(S(=O)(=O)c4ccc5c(c4)CC(C)N5C(C)=O)CC3)CC2)c1 (stereo not given)	DT40 TDP1 CPT inconclusive, DT40 TDP1 no CPT inconclusive (no result: ATXN2 expr inh)
CC(=O)N/N=C/C1=CCC2CC1C2(C)C (stereo not given)	none
O=C1c2cccc3cccc(c23)C(=O)N1CCN1CCN(CC(O)COc2ccc3ccccc3c2)CC1 (stereo not given)	DT40 TDP1 CPT 18µM, DT40 TDP1 no CPT 10µM, ATXN viability inconclusive, ATXN2 expr inh inconclusive
COc1ccc(NC(=O)c2cc3c(-c4ccc(OC)c(OC)c4)nn(C)c3s2)cc1OC	DT40 TDP1 CPT 18.4µM, DT40 TDP1 no CPT 20.6µM
CCN(CC)C(=O)C(=O)c1cccn1-c1ccccc1C#N	none
CCOc1ccccc1CNC(=O)c1cc(-c2ccc(OC)cc2)nc2ccc(C(C)C)cc12	DT40 TDP1 CPT 16µM, DT40 TDP1 no CPT 16µM
CC(=O)c1cccc(NC(=O)C2CCCN2S(=O)(=O)c2cccc3cccnc23)c1 (stereo not given)	DT40 TDP1 CPT inconclusive
CC(OC(=O)CN1C(=O)C2CC=CCC2C1=O)C(=O)Nc1ccc(F)cc1Cl (stereo not given)	none
CCCCOc1ccc(C(=O)NCC(=O)NNC(=O)c2ccco2)cc1	ATXN viability inconclusive
CCCCCCC=C1CCC(CN2CCCC2)C1=O (stereo not given)	TGFb inhibitor inconclusive, DT40 TDP1 CPT 2.9µM, DT40 TDP1 no CPT 4.1µM
CCCCN(CCCC)S(=O)(=O)c1ccc(C(=O)Nc2nnc(COC)o2)cc1	TGFb inhibitor inconclusive, DT40 TDP1 CPT 18µM, DT40 TDP1 no CPT 16µM, ATXN viability inconclusive
CSc1cccc(NC(=S)N(CCCN2CCCC2)Cc2cccs2)c1	DT40 TDP1 CPT inconclusive, DT40 TDP1 no CPT inconclusive
CCC(NC(=O)c1cc(COc2c(F)cccc2F)on1)c1ccncc1 (stereo not given)	DT40 TDP1 CPT inconclusive, DT40 TDP1 no CPT inconclusive
